Source: PubChem (University of Kansas High Throughput Screening Laboratory)
Pf apPOL inh: Pf-apPOL DNA polymerase inhibition; Recombinant Pf-apPOL, molecular beacon fluorescence, 1.5 h; inhibition, % at 10 µM; 210,000 tested, 0.25% active; AID 1794808
mHTT CaM bind: mHTT-calmodulin interaction abrogation; P42858; AlphaScreen His-mHTT/GST-CaM binding, luminescence; inhibition, % at 15 µM; 190,000 tested, 3.6% active;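 note: 0% = both proteins with DMSO and 100% = one protein alone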
* = called active by the depositor. Rows were chosen to be rich in hits. Some 3.6% of all compounds tested hit in one or more screens of this group. Cut-off read from the data, not from the text of the source: active = inhibition above about 50%; inactive = the rest.

`COc1ccc(NC(=O)C(c2cc3c(cc2[N+](=O)[O-])OCO3)N(C)Cc2ccccc2)cc1` (configuration not stated) gave Pf apPOL inh -6.9 and mHTT CaM bind 61.0*.
Screening Cc1c(Cl)cccc1N(CC(=O)Nc1cccnc1)S(C)(=O)=O returned Pf apPOL inh -10.3 and mHTT CaM bind -6.8.
`Cc1nn(-c2cccc(Cl)c2)c2c1C(c1ccncc1)C(C#N)=C(N)O2` (configuration not stated) gave Pf apPOL inh -6.1 and mHTT CaM bind 17.0.
For COc1ccc(Cc2[nH]n3c(=O)cc(-c4ccc([N+](=O)[O-])cc4)nc3c2-c2ccccc2)cc1 the results were Pf apPOL inh 6.1 and mHTT CaM bind 71.1*.
For COc1ccccc1-c1cnn2c(Nc3ccc(NC(C)=O)cc3)cc(C)nc12 the results were Pf apPOL inh -4.4 and mHTT CaM bind 53.7*.
`CCc1onc(C)c1C1CCCN1Cc1ccc(O)cc1` (configuration not stated) gave Pf apPOL inh 8.9 and mHTT CaM bind -0.6.
For Cc1cc(=O)n(CC(=O)Nc2ccc(F)cc2F)c(N2CCCCC2)n1 the results were Pf apPOL inh -3.9 and mHTT CaM bind -12.6.
Screening CC1(C)CC(=O)C2=C(C1)c1c(ccc3ncccc13)NC2c1ccc(Cl)cc1 (configuration not stated) returned Pf apPOL inh 57.8* and mHTT CaM bind 18.0.
COc1cc(/C=C2\C(=O)Nc3ccc(Br)cc32)cc(Br)c1OC was read as Pf apPOL inh -4.8 and mHTT CaM bind 59.0*.
`CCOc1ccc(N(CC(=O)N2CCCC2)S(=O)(=O)c2ccc(OC)c(OC)c2)cc1` gave Pf apPOL inh 2.9 and mHTT CaM bind 25.7.
For O=C1CCCC2=C1C(c1cc([N+](=O)[O-])ccc1O)C1=C(CCCC1=O)N2 the results were Pf apPOL inh -7.7 and mHTT CaM bind -1.0.
For CCN(C)c1ccc(/C=C2/C(=O)N(c3cccc(Cl)c3)N=C2C)cc1 the results were Pf apPOL inh -10.7 and mHTT CaM bind 68.0*.
`c1ccc(C2CCC(NCCc3c[nH]c4ccccc34)CC2)cc1` (configuration not stated) gave Pf apPOL inh -4.0 and mHTT CaM bind 77.1*.
For CC(C)(C)[C@H]1CCC(=O)N([C@H](COc2ccccc2)Cc2ccccc2)CC1 the results were Pf apPOL inh 8.7 and mHTT CaM bind 63.7*.
For COCCN1C(=O)c2ccccc2C(C(=O)O)C1c1cn(C)c2ccccc12 (configuration not stated) the results were Pf apPOL inh 3.9 and mHTT CaM bind 1.0.
COc1ccc(CN2COc3cc(C)c(Cl)c(C)c3C2)cc1 was read as Pf apPOL inh -1.8 and mHTT CaM bind 2.0.
`O=C(C1CCCC1)N1CCCC(c2ccnc(Nc3cccc(F)c3)n2)C1` (configuration not stated) gave Pf apPOL inh -7.2 and mHTT CaM bind 13.1.
Screening CCCCOCC(O)C[N+]1(Cc2ccccc2)CCOCC1 (configuration not stated) returned Pf apPOL inh -1.7 and mHTT CaM bind -5.1.
For Cc1ccccc1OCC(=O)N1N=C(c2ccc(Br)cc2)CC1(O)C(F)(F)F (configuration not stated) the results were Pf apPOL inh 1.1 and mHTT CaM bind 93.0*.
Screening Cc1ccc([N+](=O)[O-])c2c3c([nH]c12)C(=O)CCC3 returned Pf apPOL inh 83.0* and mHTT CaM bind 11.7.
`Cc1ccccc1-c1cc(-c2ccccc2O)n[nH]1` gave Pf apPOL inh -4.3 and mHTT CaM bind 51.9*.
COc1ccc(-c2csc(=Nc3ccccc3)n2CCCN(C)C)cc1 was read as Pf apPOL inh 2.3 and mHTT CaM bind 45.0.
`CCN(CC)CCCNC(=O)CC(C(=O)N1CCc2ccccc21)n1ccnc1` (configuration not stated) gave Pf apPOL inh -5.3 and mHTT CaM bind -2.0.
Screening CN(c1ccc(Cl)cc1)c1cc2c(c3c1ccn3C)C1CCC2O1 (configuration not stated) returned Pf apPOL inh 1.2 and mHTT CaM bind 99.7*.
`CCOC(=O)c1ccc(NS(=O)(=O)c2ccc3[nH]c4c(c3c2)CCCC4)cc1` gave Pf apPOL inh -1.3 and mHTT CaM bind 86.6*.
`Cc1ccc(Cl)cc1N1C(=O)CC(Sc2ncccn2)C1=O` (configuration not stated) gave Pf apPOL inh -3.2 and mHTT CaM bind 4.3.
`CC1=C(C(=O)Nc2ccc(Br)cn2)C(c2cccnc2)C2=C(CC(C)(C)CC2=O)N1` (configuration not stated) gave Pf apPOL inh 3.4 and mHTT CaM bind 3.0.
`Clc1ccc(C2CC(c3ccccc3)Nc3ncnn32)cc1` (configuration not stated) gave Pf apPOL inh -3.8 and mHTT CaM bind 11.3.
For CCOc1cc(/C=C(\C#N)c2nc3ccc(C)cc3[nH]2)cc(Cl)c1O the results were Pf apPOL inh -2.8 and mHTT CaM bind 84.0*.
For COc1ccc(O)c(-c2cc(-c3ccccc3C)[nH]n2)c1 the results were Pf apPOL inh 6.8 and mHTT CaM bind 68.6*.
For COc1cc(/C=C2\C(=O)Nc3ccc(F)cc32)cc(OC)c1OC the results were Pf apPOL inh -7.4 and mHTT CaM bind 16.0.
For Cc1ccc2c(c1)/C(=C/c1ccc(Br)cc1)c1cccnc1-2 the results were mHTT CaM bind 13.8.
Screening CC1(NCc2ccccc2)CCS(=O)(=O)C1 (configuration not stated) returned Pf apPOL inh -0.6 and mHTT CaM bind -3.5.
Cc1ccc(-c2cc(-c3ccccc3)nc(NN)n2)cc1 was read as Pf apPOL inh -4.1 and mHTT CaM bind 39.4.
Screening CCCC1c2ccc(C)n2CCN1C(=O)Nc1ccc(C)c(F)c1 (configuration not stated) returned Pf apPOL inh 4.1 and mHTT CaM bind 10.2.
Cc1ccc(C(=O)N2CCC(n3c(-c4ccoc4)nc4cccnc43)C2)cc1C (configuration not stated) was read as Pf apPOL inh -0.8 and mHTT CaM bind 33.5.
O=C(NCCCn1ccnc1)c1ccc(Cl)cc1 was read as Pf apPOL inh 2.1 and mHTT CaM bind -3.5.
Screening O=S(=O)(Nc1cc(Cl)cc(Cl)c1)c1ccc(Cl)cc1 returned mHTT CaM bind -23.9.
O=C(CCc1ccccc1)NC1(c2nc(-c3ccncc3)no2)CCCCC1 was read as Pf apPOL inh -1.1 and mHTT CaM bind 6.9.
For COc1cc2c(cc1OC)C(COc1ccccc1OC)N(C(C)=O)CC2 (configuration not stated) the results were Pf apPOL inh -0.3 and mHTT CaM bind -6.7.
Cc1ccc(-c2cc(C(=O)N3CCN(c4ccccn4)CC3)c(C)[nH]2)cc1C was read as Pf apPOL inh -8.0 and mHTT CaM bind 97.8*.
`CC1C(c2ccccc2)N(C)CCC1(O)c1ccccc1` (configuration not stated) gave Pf apPOL inh -0.9 and mHTT CaM bind -12.5.
Screening CCOc1ccc(Nc2c3ccccc3nc3ccccc23)cc1 returned Pf apPOL inh -6.2 and mHTT CaM bind 63.4*.
Screening Cc1ccc(N=Cc2nc(-c3ccc(Br)cc3)oc2O)cc1 returned Pf apPOL inh -3.2 and mHTT CaM bind 2.0.
COCCN=C1Nc2ccccc2NC12CCCN(C(=O)Nc1cc(F)cc(F)c1)C2 (configuration not stated) was read as Pf apPOL inh -1.8 and mHTT CaM bind 100.1*.
`COc1ccc(N=C2C(=O)Nc3ccc(C)c(Br)c32)cc1` gave Pf apPOL inh 2.0 and mHTT CaM bind 64.0*.
`Cc1cccc(NC(c2ccc(Br)cc2)c2ccc3cccnc3c2O)n1` (configuration not stated) gave Pf apPOL inh 4.0 and mHTT CaM bind 97.0*.
`CCOc1cc(C2C3=C(CC(C)(C)CC3=O)Nc3ccc4ncccc4c32)ccc1O` (configuration not stated) gave Pf apPOL inh -15.7 and mHTT CaM bind 25.0.
For COc1ccc(N2CCN(C(=O)c3cccc([N+](=O)[O-])c3)CC2)cc1 the results were Pf apPOL inh -5.7 and mHTT CaM bind 5.8.
For CCN(C)Cc1nc2scc(-c3ccc(C)cc3C)c2c(=O)[nH]1 the results were Pf apPOL inh -7.8 and mHTT CaM bind 9.6.
For O=C(NCc1cc(F)cc(F)c1)C1CC(=O)N(c2ccc3c(c2)CCN3C(=O)C2CC2)C1 (configuration not stated) the results were Pf apPOL inh -3.6 and mHTT CaM bind 2.5.
For CCOc1ccc(C(O)c2nccn2C)cc1 (configuration not stated) the results were Pf apPOL inh 1.1 and mHTT CaM bind -1.8.
